Laboratory results taken from PubChem BioAssay (EPA / NIEHS).
Records with an inconclusive call do not appear. The source made the active and inactive calls. Rule for the calls, unless noted: active = hit-call score of the fitted dose curve at least 0.9, where 1 is the maximum; inactive = score below 0.9.

Experiments:
[1] = biological target: human RAR-related Orphan Receptor beta (RORb), RORB (gene 6096) (UniProt Q92753); assay: ATG_RORb_TRANS: Attagene TRANS-FACTORIAL HepG2 Assay for human RAR-related Orphan Receptor beta (RORb) (AID 2283010; active = hit-call score of the fitted dose curve at least 0.9, where 1 is the maximum)
human RAR-related Orphan Receptor beta (RORb), RORB (gene 6096), sequence (Q92753 whole entry, looked up, the tested form may be a part): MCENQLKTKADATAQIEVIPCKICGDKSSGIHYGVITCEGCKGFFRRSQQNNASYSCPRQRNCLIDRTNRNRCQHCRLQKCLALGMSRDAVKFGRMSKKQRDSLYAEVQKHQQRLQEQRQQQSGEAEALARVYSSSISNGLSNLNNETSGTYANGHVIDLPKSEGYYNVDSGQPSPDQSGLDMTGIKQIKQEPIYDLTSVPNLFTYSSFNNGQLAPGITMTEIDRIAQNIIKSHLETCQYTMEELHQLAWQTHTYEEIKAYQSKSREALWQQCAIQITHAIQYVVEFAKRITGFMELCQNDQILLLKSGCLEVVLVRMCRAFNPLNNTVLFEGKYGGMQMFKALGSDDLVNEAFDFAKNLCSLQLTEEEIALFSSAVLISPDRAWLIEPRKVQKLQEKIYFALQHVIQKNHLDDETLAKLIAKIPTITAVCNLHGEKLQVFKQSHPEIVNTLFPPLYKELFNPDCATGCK
How it was run: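 HepG2, transient MRTU transfection (GAL4-UAS reporters, exogenous NR-Gal4 chimeras); 24 h compound exposure; total RNA → RT-PCR → 6-FAM primer extension → HpaI digest → CE fluorescence. Positive direction vs DMSO baseline.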

[2] = biological target: human RAR-related Orphan Receptor gamma (RORg), RORC (gene 6097) (UniProt P51449); assay: ATG_RORg_TRANS: Attagene TRANS-FACTORIAL HepG2 Assay for human RAR-related Orphan Receptor gamma (RORg) (AID 2283011; active = hit-call score of the fitted dose curve at least 0.9, where 1 is the maximum)
human RAR-related Orphan Receptor gamma (RORg), RORC (gene 6097), sequence (P51449 whole entry, looked up, the tested form may be a part): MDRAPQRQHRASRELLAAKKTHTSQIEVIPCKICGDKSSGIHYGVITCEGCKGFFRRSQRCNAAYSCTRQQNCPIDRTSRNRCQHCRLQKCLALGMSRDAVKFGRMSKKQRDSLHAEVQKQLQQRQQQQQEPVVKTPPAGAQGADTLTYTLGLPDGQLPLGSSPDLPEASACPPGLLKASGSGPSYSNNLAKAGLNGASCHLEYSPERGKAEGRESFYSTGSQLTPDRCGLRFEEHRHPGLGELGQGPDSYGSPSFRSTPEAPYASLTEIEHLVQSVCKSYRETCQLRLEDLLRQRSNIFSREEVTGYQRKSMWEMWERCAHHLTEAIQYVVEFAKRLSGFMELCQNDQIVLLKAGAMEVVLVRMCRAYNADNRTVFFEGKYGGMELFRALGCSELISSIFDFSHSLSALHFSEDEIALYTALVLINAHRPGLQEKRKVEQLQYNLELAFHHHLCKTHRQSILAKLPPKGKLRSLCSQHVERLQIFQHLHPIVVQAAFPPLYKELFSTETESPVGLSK
How it was run: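 HepG2 cells transiently transfected with GAL4-UAS reporter units and chimeric RORg-Gal4 construct; after 24 h chemical exposure, reporter mRNA measured by RT-PCR with fluorescent capillary electrophoresis, gain of signal fitted against DMSO.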

[3] = biological target: Retinoic acid receptor RXR-alpha (Homo sapiens) (UniProt P19793); assay: ATG_RXRa_TRANS: Attagene TRANS-FACTORIAL HepG2 Assay for human Retinoid X Receptor alpha (RXRa) (AID 2283012; active = hit-call score of the fitted dose curve at least 0.9, where 1 is the maximum)
Retinoic acid receptor RXR-alpha (Homo sapiens), sequence (P19793 whole entry, looked up, the tested form may be a part): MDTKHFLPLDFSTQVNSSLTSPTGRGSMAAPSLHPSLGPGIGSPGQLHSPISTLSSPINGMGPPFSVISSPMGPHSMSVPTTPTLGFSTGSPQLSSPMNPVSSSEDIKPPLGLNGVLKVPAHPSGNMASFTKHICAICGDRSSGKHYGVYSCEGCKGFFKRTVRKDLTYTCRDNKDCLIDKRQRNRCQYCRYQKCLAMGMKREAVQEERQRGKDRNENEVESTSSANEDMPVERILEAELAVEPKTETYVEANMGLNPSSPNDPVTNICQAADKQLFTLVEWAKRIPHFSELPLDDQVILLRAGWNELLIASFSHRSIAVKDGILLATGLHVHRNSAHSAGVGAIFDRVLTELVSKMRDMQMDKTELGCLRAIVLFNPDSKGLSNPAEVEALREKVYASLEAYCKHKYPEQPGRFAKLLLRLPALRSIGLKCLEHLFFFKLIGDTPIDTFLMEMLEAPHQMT
How it was run: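 Read-out: fluorescent reporter-transcript fragments quantified by capillary electrophoresis after RT-PCR. Transiently transfected HepG2 cells carrying GAL4-UAS reporters and NR-GAL4 chimeras were exposed to chemical for 24 h; activity scored as increase over DMSO.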

[4] = biological target: human Retinoid X Receptor beta (RXRb), RXRB (gene 6257) (UniProt P28702); assay: ATG_RXRb_TRANS: Attagene TRANS-FACTORIAL HepG2 Assay for human Retinoid X Receptor beta (RXRb) (AID 2283013; active = hit-call score of the fitted dose curve at least 0.9, where 1 is the maximum)
human Retinoid X Receptor beta (RXRb), RXRB (gene 6257), sequence (P28702 whole entry, looked up, the tested form may be a part): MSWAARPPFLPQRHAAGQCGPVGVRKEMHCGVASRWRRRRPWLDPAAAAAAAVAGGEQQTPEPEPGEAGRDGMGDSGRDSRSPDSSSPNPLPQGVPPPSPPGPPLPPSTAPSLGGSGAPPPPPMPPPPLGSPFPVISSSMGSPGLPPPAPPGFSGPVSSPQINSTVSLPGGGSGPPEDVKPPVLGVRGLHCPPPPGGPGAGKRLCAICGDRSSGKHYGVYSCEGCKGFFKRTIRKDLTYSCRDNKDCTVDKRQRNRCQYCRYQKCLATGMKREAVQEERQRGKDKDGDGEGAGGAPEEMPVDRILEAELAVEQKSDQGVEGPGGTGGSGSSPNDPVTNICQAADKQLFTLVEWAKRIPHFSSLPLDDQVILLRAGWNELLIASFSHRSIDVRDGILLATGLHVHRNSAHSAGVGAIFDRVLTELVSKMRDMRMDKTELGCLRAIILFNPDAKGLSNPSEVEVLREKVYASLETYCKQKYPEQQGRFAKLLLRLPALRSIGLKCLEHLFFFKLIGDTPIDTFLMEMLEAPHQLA
How it was run: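 Read-out: reporter mRNA induction via RT-PCR plus capillary electrophoresis fluorescence, analysed as signal increase relative to DMSO. Cells were human HepG2, transiently transfected with GAL4-UAS reporter constructs and chimeric receptor-Gal4 fusions, dosed for 24 h.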

[5] = biological target: human Thyroid Receptor alpha (THRa1), THRA (gene 7067) (UniProt P10827); assay: ATG_THRa1_TRANS: Attagene TRANS-FACTORIAL HepG2 Assay for human Thyroid Receptor alpha (THRa1) (AID 2283014; active = hit-call score of the fitted dose curve at least 0.9, where 1 is the maximum)
human Thyroid Receptor alpha (THRa1), THRA (gene 7067), sequence (P10827 whole entry, looked up, the tested form may be a part): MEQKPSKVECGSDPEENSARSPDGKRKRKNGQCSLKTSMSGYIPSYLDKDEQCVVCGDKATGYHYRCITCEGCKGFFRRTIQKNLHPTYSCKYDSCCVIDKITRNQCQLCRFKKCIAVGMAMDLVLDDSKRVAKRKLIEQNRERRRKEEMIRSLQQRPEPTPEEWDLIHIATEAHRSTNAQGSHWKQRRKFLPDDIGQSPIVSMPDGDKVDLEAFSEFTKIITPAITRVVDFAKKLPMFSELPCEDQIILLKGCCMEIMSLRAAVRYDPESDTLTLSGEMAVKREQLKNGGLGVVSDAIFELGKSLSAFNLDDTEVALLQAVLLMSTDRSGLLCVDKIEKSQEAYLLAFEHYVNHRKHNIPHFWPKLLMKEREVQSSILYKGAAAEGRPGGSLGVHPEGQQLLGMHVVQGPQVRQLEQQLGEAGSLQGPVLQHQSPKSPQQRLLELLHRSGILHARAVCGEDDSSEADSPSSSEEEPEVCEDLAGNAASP
How it was run: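 HepG2 cells transiently transfected with chimeric NR-Gal4 and GAL4-UAS reporter units, dosed 24 h. Reporter mRNA quantified by RT-PCR, fluorescent labeling, HpaI digestion and capillary electrophoresis; gain-of-signal fit versus DMSO.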

[6] = read-out: E-selectin (Homo sapiens) (UniProt P16581); assay: BSK_3C_Eselectin: BioMAP Diversity Plus: 3C Assay for Eselectin Biomarker Activity (AID 2283015); settings: primary human endothelial cells (HUVEC); actives raise or lower the signal
How it was run: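 Primary human umbilical vein endothelial cells (3C system), read 24 h after compound addition; E-selectin measured by ELISA. Bidirectional curve fitting against DMSO baseline; cytotoxicity by parallel SRB total-protein staining.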

[7] = read-out: Interleukin-1 alpha (IL1a), IL1A (gene 3552); assay: BSK_BE3C_IL1a: BioMAP Diversity Plus: BE3C Assay for Interleukin-1 alpha (IL1a) Biomarker Activity (AID 2283016); settings: primary human bronchial epithelial cells; actives raise or lower the signal
How it was run: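 ELISA read-out of IL-1a from human lung bronchial epithelial primary cells, 24 h post-dose. Gain or loss of signal fitted relative to DMSO negative control.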

[8] = read-out: Monocyte Chemoattractant Protein-1 (MCP1), CCL2 (gene 6347); assay: BSK_3C_MCP1: BioMAP Diversity Plus: 3C Assay for Monocyte Chemoattractant Protein-1 (MCP1) Biomarker Activity (AID 2283017); settings: primary human endothelial cells (HUVEC); actives raise or lower the signal
How it was run: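 Human umbilical vein endothelial cells (3C system) exposed to chemicals for 24 h; MCP-1 quantified by ELISA against the DMSO baseline with bidirectional fitting, and parallel SRB staining used to assess cytotoxicity.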

[9] = read-out: Human Leukocyte Antigen - DR isotype (HLADR), HLA-DRA (gene 3122); assay: BSK_3C_HLADR: BioMAP Diversity Plus: 3C Assay for Human Leukocyte Antigen - DR isotype (HLADR) Biomarker Activity (AID 2283019); settings: primary human endothelial cells (HUVEC); actives raise or lower the signal
How it was run: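 HUVEC monoculture, HLA-DR measured by ELISA 24 h after chemical dosing. Fitted bidirectionally against DMSO baseline; parallel SRB staining assessed cytotoxicity, with 3C proliferation read by SRB at 48 h.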

[10] = read-out: Monocyte Chemoattractant Protein-1 (MCP1), CCL2 (gene 6347); assay: BSK_4H_MCP1: BioMAP Diversity Plus: 4H Assay for Monocyte Chemoattractant Protein-1 (MCP1) Biomarker Activity (AID 2283018); settings: primary human endothelial cells (HUVEC); actives raise or lower the signal
How it was run: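 HUVEC primary cells, 24 h post-dose, MCP-1 by ELISA. Gain or loss of signal fitted bidirectionally vs DMSO baseline. Cytotoxicity: SRB stain (0.1% after 10% TCA fixation), read 560 nm, parallel cultures.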

Measured: AC50

E-selectin (Homo sapiens), sequence (P16581 whole entry, looked up): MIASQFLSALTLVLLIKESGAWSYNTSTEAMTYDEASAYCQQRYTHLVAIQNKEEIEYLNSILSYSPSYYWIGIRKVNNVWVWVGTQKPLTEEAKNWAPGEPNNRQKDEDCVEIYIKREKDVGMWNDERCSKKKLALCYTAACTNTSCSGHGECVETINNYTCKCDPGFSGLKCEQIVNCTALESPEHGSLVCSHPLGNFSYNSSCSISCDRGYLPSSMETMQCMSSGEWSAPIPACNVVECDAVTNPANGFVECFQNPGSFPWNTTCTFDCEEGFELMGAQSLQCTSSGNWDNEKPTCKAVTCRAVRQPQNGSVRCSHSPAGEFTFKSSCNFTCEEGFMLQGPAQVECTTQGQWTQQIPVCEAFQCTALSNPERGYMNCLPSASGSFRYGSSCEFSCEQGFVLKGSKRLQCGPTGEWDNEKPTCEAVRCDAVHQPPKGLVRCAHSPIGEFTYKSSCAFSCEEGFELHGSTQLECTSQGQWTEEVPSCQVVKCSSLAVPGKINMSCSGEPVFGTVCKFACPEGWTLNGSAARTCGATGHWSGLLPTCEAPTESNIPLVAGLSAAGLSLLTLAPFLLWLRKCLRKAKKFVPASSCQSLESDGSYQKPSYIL

O=c1c(O)c(-c2ccc(O)c(O)c2)oc2cc(O)cc(O)c12
active: [6] 34.7 µM | [7] 15.8 µM | [8] 15 µM
not listed: [9] | [10]
inactive: all other assays above

CCOC(=O)CCC(=O)OCC
inactive: [1] | [3] | [7] | [8] | [9]

CC(=O)OC/C=C(\C)CCC=C(C)C
not listed: [5]
inactive: all other assays above

Oc1ccc2ccccc2c1N=Nc1ccccc1
active: [4] 6.33 µM
inactive: [1] | [5] | [7] | [8] | [9]

O=C(N[C@@H](Cc1ccccc1)[C@@H](O)C(=O)N1C[C@@H](O)[C@@H](O)C1)c1cc2cc(Cl)ccc2[nH]1
inactive: [1] | [2] | [3] | [7] | [8] | [9]

CCCc1cc(=O)[nH]c(=S)[nH]1
not listed: [2] | [3] | [5]
inactive: all other assays above

C=CCOC(=O)c1ccccc1C(=O)OCC=C
not listed: [2] | [5] | [6]
inactive: all other assays above

CN1CCCC1=O
active: [4] 31.5 µM
not listed: [5] | [6]
inactive: all other assays above

Cc1c(C(=O)O)c(O)cc2c1C(=O)c1c(O)c([C@@H]3O[C@H](CO)[C@@H](O)[C@H](O)[C@H]3O)c(O)c(O)c1C2=O
not listed: [2] | [3] | [5]
inactive: all other assays above

CCCCCCC(=O)OCC
active: [4] 32.5 µM
not listed: [2] | [6]
inactive: all other assays above

COc1cc(C=O)ccc1O
not listed: [5] | [6]
inactive: all other assays above

O=C(O)CCCCC(=O)O
not listed: [5]
inactive: all other assays above

C[Si]1(C)O[Si](C)(C)O[Si](C)(C)O[Si](C)(C)O1
active: [4] 46.9 µM
not listed: [3] | [5] | [10]
inactive: all other assays above

NCCO
not listed: [2] | [5]
inactive: all other assays above

Cc1ccc(C)c(O)c1C
inactive: [1] | [4] | [5] | [7] | [8] | [9]

Nc1nc(N)c2nc(CNc3ccc(C(=O)N[C@@H](CCC(=O)O)C(=O)O)cc3)cnc2n1
not listed: [6]
inactive: all other assays above

FC(F)(F)C(F)(F)C(F)(F)C(F)(F)C(F)(F)C(F)(F)CCI
not listed: [5]
inactive: all other assays above

CCCCOC(=O)CCCCCCCCC(=O)OCCCC
not listed: [2] | [5] | [10]
inactive: all other assays above

CCOc1ccc2c(c1)C(C)=CC(C)(C)N2
active: [3] 100 µM | [4] 6.69 µM | [5] 100 µM
not listed: [10]
inactive: all other assays above

Cc1cc(=O)[nH]c(=S)[nH]1
not listed: [3] | [5]
inactive: all other assays above

CCCCC(CC)COC(=O)CC(C(=O)OCC(CC)CCCC)S(=O)(=O)O (stereo not given)
inactive: [1] | [2] | [3] | [4]
active: [7] 11.6 µM | [8] 31.4 µM | [9] 37.9 µM

C=CCc1ccc(O)c(OC)c1
active: [4] 63.2 µM
not listed: [2] | [5]
inactive: all other assays above

CCNc1cccc(C)c1
not listed: [2] | [6] | [10]
inactive: all other assays above

O=c1[nH]cc(F)c(=O)[nH]1
not listed: [2] | [5] | [10]
inactive: all other assays above
